MCF10A rerep: DNA re-replication induction in MCF 10a cells; MCF 10A DNA re-replication, Hoechst nuclear intensity, 48 h; Potency, µM (doses to about 46.1 µM), for the others: at the highest dose activity, positive = re-replication, actives largely listed as activators; 350,000 tested, 2.9% active; AID 624296; also: % of control where 0% means no effect; nearly all actives have a fitted effect of over 50% in size
ELG1 repair inh: ELG1-dependent DNA repair inhibition; HEK293T ELG1-luciferase reporter, luminescence, 16 h; DNA damage induced by 5-fluorouridine; Potency, µM (series often up to 46.1 µM), for inactives: at the highest dose activity change, negative = inhibition, usual class: inhibitors; 330,000 tested, 2.3% active; AID 504467; also: % is scaled to controls: 0 for no effect and ±100 for the full control effect; nearly all actives have a fitted effect of over 55% in size
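Cells (2,000 per well) received 5-fluorouridine plus test compound or DMSO and were incubated 16 hr at 37 °C, 5% CO2. Luciferase activity was read by luminescence 30 min after ONE-Glo addition; signal suppression marked inhibition of damage-induced ELG1 function.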
A-T KAP1 phos: potential ataxia-telangiectasia treatments restoring KAP-1 phosphorylation | AID 485349 | Potency, µM (top dose mostly 57.5 µM), for the others: at the top dose activation, usual class: activators | F2112 A-T fibroblasts, KAP-1 phosphorylation AlphaLISA; neocarzinostatin DNA damage 30 min before lysis | 320,000 tested, 0.19% active; also: % of control where 0% means no effect; nearly all actives have a fitted effect of over 45% in size
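ATM-like activity read as KAP-1 phosphorylation via AlphaLISA donor/acceptor antibody pairs after lysis and 6 hr at 25C. Cells were ATM-null patient fibroblasts (F2112, hTERT), dosed 60 min, then exposed to the DSB inducer NCS for 30 min.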
ELG1 genotoxic: inducers of genotoxicity in HEK293T ELG1-luciferase cells; HEK293T ELG1-luciferase reporter, luminescence, 16 h; Potency, µM (top dose mostly 46 µM), for the others: at the highest dose activity change, positive = activation, hits mostly activators; 330,000 tested, 1.3% active; AID 504466; also: % of control where 0% means no effect; nearly all actives have a fitted effect of over 60% in size
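DMSO vehicle served as control against compound-treated ELG1-luciferase HEK293T cells; exposure lasted 16 hr at 37 °C and 5% CO2, followed by ONE-Glo luminescence detection after 30 min.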
SW480 rerep: inducers of DNA re-replication in SW480 colon cancer cells; SW480 DNA re-replication, Hoechst DNA content imaging, 48 h; Potency, µM (doses to about 46.1 µM), inactives show at the highest dose re-replication activation, actives largely listed as activators; 340,000 tested, 1.8% active; AID 624297; also: % of control where 0% means no effect; nearly all actives have a fitted effect of over 55% in size
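Image-based read-out: total Hoechst fluorescence of nuclei (405 nm excitation, 500-530 nm emission), with hits raising the fraction of high-intensity nuclei. SW480 colon cells incubated 48 hr with compounds at 37 C.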
p53 reactivator: re-activators of mutant p53; Potency, µM (series often up to 92.2 µM), for the others: at the top dose activity change, positive = activation, hits mostly activators; H1299 p53-A138V BP100-luciferase reporter, luminescence, 24 h; 320,000 tested, 0.063% active; also: % of control where 0% means no effect; nearly all actives have a fitted effect of over 45% in size
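p53-null H1299 cells stably carrying temperature-sensitive p53-A138V and a BP100-luciferase reporter were pinned with compounds (4-point, 1:5 series) and held 24 hrs at 37 deg C. Luminescence was read 10 min after detection reagent.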
An asterisk follows results filed as active; [ ] = another dose, or the depositor's remark. An excerpt weighted towards active compounds, which were near 7.1% of everything screened. Calls follow the shape of the dose curve; as a rule, active = well fitted curve in the direction sought with a large enough effect; inconclusive = small, poorly fitted or top-dose-only effect, or another doubt; inactive = no such curve, though single readings can be large; an effect the other way counts as inactive or inconclusive. Potency is read from the fitted curve at half-maximal effect.

Screening Cc1ccc(O)c(NC(=S)NC(=O)c2ccc(-c3ccc(Cl)cc3)o2)c1 returned MCF10A rerep 6.5µM* and SW480 rerep 26%.
CNC(=O)NC(=O)CSc1cccc(C(F)(F)F)c1 was read as MCF10A rerep 21µM*, ELG1 repair inh 9%, A-T KAP1 phos -4%, ELG1 genotoxic 0%, SW480 rerep 11% and p53 reactivator -7%.
Cc1ccccc1C(=O)NNC(=O)c1cccc(Br)c1 was read as MCF10A rerep -1%, ELG1 repair inh 8%, A-T KAP1 phos 8%, ELG1 genotoxic 4% and SW480 rerep 3%.
Screening CCOc1cc(N2CCOCC2)c(OCC)cc1NC(=O)c1cc(-c2ccco2)nc2ccccc12 returned MCF10A rerep inconclusive, ELG1 repair inh 2.6µM*, A-T KAP1 phos 9%, ELG1 genotoxic -13%, SW480 rerep 0% and p53 reactivator -3%.
`CC1CCN(CCCNC(=O)c2nn(C)c3c2CS(=O)(=O)c2ccccc2-3)CC1` gave MCF10A rerep 4%, ELG1 repair inh -3%, A-T KAP1 phos 7%, ELG1 genotoxic 4%, SW480 rerep -3% and p53 reactivator 7%.
For COc1ccc2c(c1)c1ncn(Cc3ccco3)c(=O)c1n2C the results were MCF10A rerep 0%, ELG1 repair inh 16µM*, A-T KAP1 phos 6%, ELG1 genotoxic -7%, SW480 rerep -2% and p53 reactivator 5%.
Screening COc1ccccc1C(=O)OCCc1ccccc1 returned MCF10A rerep -7% and SW480 rerep -2%.
For Cc1csc(NC(=O)c2ccc[nH]c2=O)n1 the results were MCF10A rerep 7%, ELG1 repair inh inconclusive, A-T KAP1 phos 2%, ELG1 genotoxic 16µM* and SW480 rerep 1%.
`Cc1occc1C(=O)N/N=C/C=C/c1ccc(N(C)C)cc1` gave MCF10A rerep inconclusive, ELG1 repair inh inconclusive, A-T KAP1 phos 2%, ELG1 genotoxic inconclusive, SW480 rerep 0.012µM* and p53 reactivator 17%.
Screening COc1ccc(-c2cc(C3CCN(c4cc(Cl)nc(N)n4)CC3)[nH]n2)cc1 returned MCF10A rerep inconclusive, ELG1 repair inh inconclusive, A-T KAP1 phos 1%, ELG1 genotoxic -10%, SW480 rerep 19% and p53 reactivator -3%.
`O=C1C=CC(=O)N1c1ccc(O)cc1` gave MCF10A rerep 10µM*, ELG1 repair inh 7%, A-T KAP1 phos -4%, ELG1 genotoxic -2%, SW480 rerep 21µM* and p53 reactivator -14%.
Screening O=C(NCc1ccc(Cl)cc1)N1CCN(Cc2ccccc2)CC1 returned MCF10A rerep 9%, ELG1 repair inh inconclusive, A-T KAP1 phos 5%, ELG1 genotoxic -13%, SW480 rerep 20% and p53 reactivator -16%.
O=C(CCN1CCN(CCO)CC1)Nc1ccccc1 was read as MCF10A rerep 0.65µM*, ELG1 repair inh 14%, A-T KAP1 phos 3%, ELG1 genotoxic 2% and SW480 rerep -5%.
Screening CC(=O)N1c2ccc(S(=O)(=O)NCCC(=O)Nc3ccc(F)cc3C)cc2CC1C (stereo not given) returned MCF10A rerep 2%, ELG1 repair inh 6%, A-T KAP1 phos 2%, ELG1 genotoxic 0%, SW480 rerep 28% and p53 reactivator 3%.
For CC(=O)c1ccc2noc(-c3ccccc3)c2c1 the results were MCF10A rerep -3%, ELG1 repair inh 9.2µM*, A-T KAP1 phos -9%, ELG1 genotoxic 3%, SW480 rerep 25% and p53 reactivator 3%.
For Cn1c(=O)cc(OCCCC(=O)NCc2ccccn2)c2ccccc21 the results were MCF10A rerep 15%, ELG1 repair inh inconclusive, A-T KAP1 phos -1%, ELG1 genotoxic 16%, SW480 rerep -1% and p53 reactivator -2%.
Screening O=C(c1ccncc1)N1CCc2ccccc2C1 returned MCF10A rerep -21%, ELG1 repair inh 23%, A-T KAP1 phos 15%, ELG1 genotoxic 1%, SW480 rerep -16% and p53 reactivator 4%.
Screening Cc1ccc(-c2cnc(-c3ccncc3)o2)cc1 returned MCF10A rerep -1%, ELG1 repair inh inconclusive, A-T KAP1 phos 6%, ELG1 genotoxic 18µM*, SW480 rerep -1% and p53 reactivator inconclusive.
Screening Cn1ncc(Cl)c1C(=O)NC1C2CC3CC(C2)CC1C3 (stereo not given) returned MCF10A rerep 7%, ELG1 repair inh 2%, A-T KAP1 phos 0%, ELG1 genotoxic -6%, SW480 rerep -12% and p53 reactivator -1%.
For COCC(=O)N1CCC(Oc2ccc(C(=O)NCc3cc(C(C)C)no3)cc2)CC1 the results were MCF10A rerep 1%, ELG1 repair inh -3%, A-T KAP1 phos 6%, ELG1 genotoxic -4%, SW480 rerep -7% and p53 reactivator -10%.
Screening Cc1cc2n(n1)C(c1ccccc1)Nc1ccccc1-2 (stereo not given) returned MCF10A rerep 10%, ELG1 repair inh -8%, A-T KAP1 phos 5%, ELG1 genotoxic 7%, SW480 rerep -3% and p53 reactivator -5%.
`Cc1ccc(Cn2nnc3c(=O)[nH]c(C4CCN(S(=O)(=O)c5ccc(S(=O)(=O)NC6CC6)cc5)CC4)nc32)cc1` gave MCF10A rerep inconclusive, ELG1 repair inh inconclusive, A-T KAP1 phos -4%, ELG1 genotoxic -6%, SW480 rerep 3% and p53 reactivator 7%.
O=C(/C=C/c1ccccc1Cl)c1ccc[nH]1 was read as MCF10A rerep inconclusive, ELG1 repair inh inconclusive, A-T KAP1 phos 4%, ELG1 genotoxic inconclusive, SW480 rerep 4.6µM* and p53 reactivator inconclusive.
CCOC(=O)CN1C(=O)/C(=C/c2ccc(Cl)cc2)Oc2ccccc21 was read as MCF10A rerep 7%, ELG1 repair inh -3%, A-T KAP1 phos 11%, ELG1 genotoxic -4%, SW480 rerep 0% and p53 reactivator inconclusive.
COc1cc(C2=NOC(C(=O)NCc3ccc(F)cc3)C2)cc(OC)c1OC (stereo not given) was read as MCF10A rerep 3.3µM*, ELG1 repair inh inconclusive, ELG1 genotoxic 8%, SW480 rerep 0.73µM* and p53 reactivator inconclusive.

Screening results deposited in PubChem BioAssay by National Center for Advancing Translational Sciences (NCATS).
